Bioassay records: PubChem BioAssay, The Scripps Research Institute Molecular Screening Center
Compounds with a hit are over-represented: about 2.9% of the library has one in this group of screens.
ADAM10 inh: inhibits human ADAM10; 370,000 tested, 0.62% active; O14672; recombinant ADAM10, EDANS/DABCYL FRET peptide cleavage, 3 h; AID 720582; inhibition, % at 7 µM;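 active = inhibition above a per-campaign cutoff equal to the mean of compounds falling between control-based bounds plus 3 SD, cut at about 20% in these data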;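 note: 0% = DMSO wells while the 100% control is not disclosed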
PLCb3 inh: blocks human PLC-beta3 enzyme activity; 370,000 tested, 0.18% active; AID 720704; inhibition, % at 12.2 µM; Purified PLC-beta3, fluorogenic substrate, fluorescence; Q01970; in the data active = inhibition above about 11%;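 note: 0% = median of compound wells on plate and 100% = full blocker control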
PLC-gamma1 inh: PLC-gamma1 (human) inhibition, primary screen. inhibition, % at 12.2 µM. P19174. AID 720700. purified PLC-gamma1, fluorogenic substrate, fluorescence. 370,000 tested, 0.84% active; in the data active = inhibition above about 9.5%
ADAM17 inh: inhibits human ADAM17. P78536. recombinant ADAM17, EDANS/DABCYL FRET peptide cleavage. inhibition, % at 6.95 µM. 370,000 tested, 0.83% active;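 active = inhibition above the mean of compounds lying between control limits plus 3 SD, set per campaign, cut at about 8.5% in these data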;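 note: 0% = DMSO-only wells as the low control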
Target sequence (P78536 215-824 limits assumed): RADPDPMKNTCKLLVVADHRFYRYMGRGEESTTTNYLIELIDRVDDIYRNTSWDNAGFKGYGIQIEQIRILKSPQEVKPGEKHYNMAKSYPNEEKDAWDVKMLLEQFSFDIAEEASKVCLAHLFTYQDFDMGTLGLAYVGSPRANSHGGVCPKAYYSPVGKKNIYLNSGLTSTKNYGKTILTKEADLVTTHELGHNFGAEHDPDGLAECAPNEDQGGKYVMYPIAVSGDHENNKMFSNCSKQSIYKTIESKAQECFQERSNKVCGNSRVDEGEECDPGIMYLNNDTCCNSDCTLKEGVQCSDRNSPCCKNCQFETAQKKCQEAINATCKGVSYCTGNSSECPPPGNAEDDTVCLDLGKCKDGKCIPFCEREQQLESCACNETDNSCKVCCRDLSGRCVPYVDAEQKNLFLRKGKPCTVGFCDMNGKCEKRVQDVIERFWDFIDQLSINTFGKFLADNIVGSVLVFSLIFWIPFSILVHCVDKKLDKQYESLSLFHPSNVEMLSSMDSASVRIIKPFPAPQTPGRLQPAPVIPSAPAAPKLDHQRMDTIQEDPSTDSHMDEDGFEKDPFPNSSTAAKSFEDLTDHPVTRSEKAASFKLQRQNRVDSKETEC
KLK7 zymogen act: proKLK7 (human) activation, primary screen | P49862 | purified proKLK7, EDANS-DABCYL substrate fluorescence; 100% is mature enzyme control, 0% vehicle | activation, % at 7 µM | 370,000 tested, 0.9% active | AID 652039;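 active = activation above the mean of all tested compounds plus 3 SD, computed per campaign excluding outliers beyond control limits, cut at about 13% in these data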
ADAM10 confirm: confirmation of inhibitors of human ADAM10; AID 743208; 2,100 tested, 1% active; ADAM10 QFRET peptide cleavage, EDANS fluorescence; shares compounds with ADAM10 inh; inhibition, % at 6.95 µM;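 active = inhibition above about 20% chosen separately for each screening run, limit read from the data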;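 note: 0% = DMSO wells and 100% = marimastat wells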
ADAM17 counter: counter-screen for ADAM10 exosite inhibitors: inhibitors of human ADAM17; shares compounds with ADAM10 inh; 2,100 tested, 0.5% active; ADAM17 QFRET peptide cleavage, EDANS fluorescence; inhibition, % at 6.95 µM;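 active = mean triplicate inhibition above the solvent-only control wells' mean plus 3 SD, cut at about 12% in these data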;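 note: 0% = DMSO wells and 100% = marimastat wells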
The depositor's hits bear a star; i = inactive; . = no result shown.

SMILES | ADAM10 inh | PLCb3 inh | PLC-gamma1 inh | ADAM17 inh | KLK7 zymogen act | ADAM10 confirm | ADAM17 counter
CCCCn1c(-c2csc3c2CCC(C)C3)n[nH]c1=S (stereo not given) | 12 | -1 | -2 | 6 | 0 | . | .
COc1ccc(NC(=O)C2(C)CCN2Cc2cccc(OC)c2F)cc1OC (stereo not given) | -6 | 1 | 4 | -4 | 0 | . | .
C[C@H]1CCC[C@@]2(O[C@@H](CCO)C[C@H](O)[C@H]2O)O1 | 83* | 1 | -1 | -8 | -1 | 1 | 0
COC(=O)c1sccc1NC(=O)CSc1ccccc1NS(=O)(=O)c1ccc(F)cc1 | 9 | -6 | 2 | 5 | 0 | . | .
NC(=O)C1CCN(c2nc(-c3ccc4c(c3)OCCCO4)cs2)CC1 | 2 | 2 | 1 | 1 | . | . | .
CCOC(=O)c1sc2nc(N3CCOCC3)c3c(c2c1N)CCC3 | i | i | i | i | -70 | . | .
CCC(=O)N1CCc2cc(Br)c(S(=O)(=O)N3CCCC(C(=O)NC(C)(C)C)C3)cc21 (stereo not given) | 1 | 0 | 1 | 0 | 0 | . | .
O=C1N[C@@H](Cc2c[nH]c3ccccc23)COC(=O)[C@H](Cc2ccc(F)cc2)C/C=C\C[C@H]1CC(=O)N(CCO)Cc1ccccc1 | 22* | 2 | 0 | 5 | 1 | 6 | 2
Cc1cc(C)c(C)c(S(=O)(=O)Nc2ccc3cn[nH]c3c2)c1C | 99* | -6 | -3 | -6 | -1 | 1 | 1
O=S(=O)(NCc1cccc(C(F)(F)F)c1)NCc1ccccc1F | 20* | 0 | 4 | 4 | 0 | 1 | 0
O=c1nc(-c2ccccc2)cc(-c2ccccc2)[nH]1 | i | -69 | -52 | -102 | 6 | . | .
COc1ccc(N2C(=O)CSC23C(=O)N2c4c(cccc43)C(C)=CC2(C)C)cc1 (stereo not given) | 22* | 3 | 6 | 9 | 0 | 2 | 0
CCOC1=C2[C@@H](CN(S(=O)(=O)c3ccc(C)cc3)[C@H]2c2cccc3ccccc23)[C@H]2C(=O)N(c3ccccc3)C(=O)[C@H]2C1 | 21* | 0 | 0 | 6 | 1 | 10 | 3
CCCCOc1ccccc1C(=O)NNC(=S)NC(=O)c1ccccc1[N+](=O)[O-] | 27* | -3 | 6 | 8 | 1 | 7 | 2
O=C(Cc1ccccc1)Nc1ccc(N2CCOCC2)cc1 | -1 | -2 | 0 | -4 | 1 | . | .
O=S(=O)(Nc1cccc2cccnc12)c1ccc(S(=O)(=O)N2CCCC2)cc1 | 22* | -2 | 5 | 5 | 0 | 3 | 2
COc1cccc(C(=O)NNC(=O)C(=O)Nc2ccc(C)c(Cl)c2)c1 | 65* | -13 | -7 | 6 | 0 | 33* | 1
CNc1ncnc2c1ncn2[C@H]1CN(Cc2ccc(Cl)cc2)C[C@@H](CO)O1 | -4 | 1 | 1 | -5 | 0 | . | .
COc1ccc(CCNS(=O)(=O)c2ccc(OC)cc2)cc1 | 1 | -1 | 0 | -3 | 0 | . | .
O=C(NCCNc1ccc([N+](=O)[O-])cc1C(F)(F)F)c1ccccc1F | 1 | 4 | 5 | 1 | 0 | . | .
COc1cc(NC(=O)c2[nH]c(C)c(C(C)=O)c2C)c(OC)cc1Cl | 1 | -8 | -2 | -3 | . | . | .
CCCOc1ccc(C(C)=O)cc1CC(C(N)=O)C(N)=O | 1 | 1 | -1 | -2 | 0 | . | .
CC1CC(C)CN(C(=S)SCc2nc(N)nc(Nc3ccccc3)n2)C1 (stereo not given) | 28* | -6 | 6 | 8 | 0 | 4 | 1
CCNC(=S)NNC(=O)c1csc(C)c1 | 3 | 8 | -1 | -4 | 0 | . | .
Cc1nc(-c2cccc(NS(=O)(=O)c3ccc4ccccc4c3)c2)cs1 | 26* | -5 | -2 | 8 | 0 | 8 | 2
SMILES | ADAM10 inh | PLCb3 inh | PLC-gamma1 inh | ADAM17 inh | KLK7 zymogen act | ADAM10 confirm | ADAM17 counter
COC(=O)c1cc2c(c3c4cc(F)ccc4n(S(=O)(=O)c4cccc(C)c4)c13)C(=O)N(Cc1ccccc1OC)C2 | -7 | -5 | -4 | 2 | -1 | . | .
O=C(C(=Cc1ccc(O)cc1)c1ccccc1)c1ccccc1 | 30* | 1 | 11* | 8 | 1 | 8 | 2
O=C(Nc1ccc2c(c1)OCO2)C1CC(c2ccc(Cl)cc2)=NO1 (stereo not given) | 0 | 0 | 1 | -2 | 1 | . | .
COc1ccc(C(=O)C[C@@H]2OC[C@H](C(C)C)N2S(=O)(=O)c2ccc(C)cc2)cc1OC | 0 | 4 | 1 | 4 | 1 | . | .
Cc1sc2ncnc(N3CCC(C(=O)NNC(=O)COc4ccc(Cl)cc4)CC3)c2c1C | 21* | -9 | 1 | 2 | 0 | 1 | 0
CN(C)CCNC(=O)c1coc(=O)c(Br)c1 | i | -173 | -132 | -207 | -6 | . | .
CCc1nc2ccccc2c(C(=O)OCC(=O)Nc2cccc(S(=O)(=O)NC3=NCCCCC3)c2)c1C | 15 | -13 | 7 | 6 | 1 | . | .
O=C(Nc1ccccc1N1CCCC1)c1ccc(Cl)cc1Cl | 5 | -7 | -3 | -2 | 0 | . | .
CCOc1ccc(NC(=O)c2ccc3c(=O)n(-c4ccc(OC)cc4OC)c(=S)[nH]c3c2)cc1 | 24* | -8 | 0 | 8 | -1 | 1 | 0
CC(C)OC(=O)CSc1nc(Cc2ccccc2)nc2ccccc12 | 7 | -3 | -3 | 3 | -1 | . | .
O=C(N/N=C/c1ccc(N2CCOCC2)c([N+](=O)[O-])c1)c1ccc(F)cc1 | -3 | 0 | 0 | -3 | 0 | . | .
O=C(N/N=C/c1c(Nc2cccc(C(F)(F)F)c2)nc2ccccn2c1=O)c1ccccc1[N+](=O)[O-] | 32* | -3 | -2 | 1 | 1 | 0 | 0
C[C@@H]1C(=O)N2N=Cc3ccccc3[C@H]2N2N=Cc3ccccc3[C@@H]12 | -1 | 0 | -4 | -3 | 0 | . | .
Cc1ccc(NS(=O)(=O)c2ccc(NC(=O)C(C)Sc3ccc(Cl)cc3)cc2)c(C)c1 (stereo not given) | 27* | -104 | 1 | 8 | 0 | 9 | 4
CCOc1ccc(Oc2c(C)oc3cc(O)ccc3c2=O)cc1 | i | i | -449 | -338 | -25 | . | .
COc1ccc(C(=O)COC(=O)/C=C/c2ccc(S(=O)(=O)Nc3cccc(S(N)(=O)=O)c3)cc2)cc1 | 21* | 0 | 2 | 6 | 0 | 0 | 0
CCc1cc(C(=O)Cc2ccc(F)cc2)c(O)cc1O | 23* | -54 | -32 | 9 | -2 | 2 | 2
